# About 2,000 (36%) of roughly 5,500 compounds were called active. Not shown: some 18% with an inconclusive outcome. The list shows a part of the results. Unmarked numbers belong to inactive results. No stated cut-off is given here; in the data, active means normalized growth mostly below about 0.91 (no sharp cut-off); inconclusive means no clear call, values can overlap the other calls; inactive means mostly above about 0.92.
# Experiment: chemical genetic growth profiling, strain panel (AID 1159580);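 further: tested at 20 µM; growth read once vehicle control cultures reached saturation at 30 °C; 1 = growth at the plate median or of vehicle wells; lower values mean less growth of the strain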
# Details: growth OD
# [1] = S. cerevisiae deletion strains, locus YDL101C, strain DUN1, active compounds read low
# [2] = S. cerevisiae deletion strains, locus YHR030C, strain SLT2, active compounds read low
structure (smiles),measurement,setting,value
N/C(=N/OCc1c(F)cccc1Cl)c1ccc(Cl)cc1,normalized growth,"S. cerevisiae deletion strains, locus YAR019C, strain CDC15, active compounds read low",0.914
same,normalized growth,"S. cerevisiae deletion strains, locus YBL105C, strain PKC1, active compounds read low",0.922
same,normalized growth,"S. cerevisiae deletion strains, locus YBR135W, strain CKS1, active compounds read low",0.929
same,normalized growth,"S. cerevisiae deletion strains, locus YBR136W, strain MEC1, active compounds read low",0.92
same,normalized growth,"S. cerevisiae deletion strains, locus YBR160W, strain CDC28, active compounds read low",0.932
same,normalized growth,"S. cerevisiae deletion strains, locus YDL017W, strain CDC7, active compounds read low",0.921
same,normalized growth,"S. cerevisiae deletion strains, locus YDL028C, strain MPS1, active compounds read low",0.93
same,normalized growth,[1],0.921
same,normalized growth,"S. cerevisiae deletion strains, locus YDL108W, strain KIN28, active compounds read low",0.922
same,normalized growth,"S. cerevisiae deletion strains, locus YDL132W, strain cdc53, active compounds read low",0.95
same,normalized growth,"S. cerevisiae deletion strains, locus YDL214C, strain PRR2, active compounds read low",0.91
same,normalized growth,"S. cerevisiae deletion strains, locus YDR052C, strain DBF4, active compounds read low",0.941
same,normalized growth,"S. cerevisiae deletion strains, locus YDR054C, strain cdc34, active compounds read low",0.905
same,normalized growth,"S. cerevisiae deletion strains, locus YDR226W, strain ADK1, active compounds read low",0.905
same,normalized growth,"S. cerevisiae deletion strains, locus YDR477W, strain SNF1, active compounds read low",0.92
same,normalized growth,"S. cerevisiae deletion strains, locus YER123W, strain YCK3, active compounds read low",0.934
same,normalized growth,"S. cerevisiae deletion strains, locus YER133W, strain GLC7, active compounds read low",0.912
same,normalized growth,"S. cerevisiae deletion strains, locus YFL009W, strain cdc4, active compounds read low",0.913
same,normalized growth,"S. cerevisiae deletion strains, locus YFL029C, strain CAK1, active compounds read low",0.922
same,normalized growth,"S. cerevisiae deletion strains, locus YFR003C, strain YPI1, active compounds read low",0.924
same,normalized growth,"S. cerevisiae deletion strains, locus YFR019W, strain FAB1, active compounds read low",0.914
same,normalized growth,"S. cerevisiae deletion strains, locus YFR028C, strain CDC14, active compounds read low",0.94
same,normalized growth,"S. cerevisiae deletion strains, locus YGR040W, strain KSS1, active compounds read low",0.919
same,normalized growth,"S. cerevisiae deletion strains, locus YGR052W, strain FMP48, active compounds read low",0.925
same,normalized growth,"S. cerevisiae deletion strains, locus YGR092W, strain DBF2, active compounds read low",0.824
same,normalized growth,[2],0.721 (active)
same,normalized growth,"S. cerevisiae deletion strains, locus YHR079C, strain IRE1, active compounds read low",0.326 (active)
same,normalized growth,"S. cerevisiae deletion strains, locus YHR082C, strain KSP1, active compounds read low",0.974
same,normalized growth,"S. cerevisiae deletion strains, locus YHR205W, strain SCH9, active compounds read low",0.765
same,normalized growth,"S. cerevisiae deletion strains, locus YIL147C, strain SLN1, active compounds read low",0.916
same,normalized growth,"S. cerevisiae deletion strains, locus YJL095W, strain BCK1, active compounds read low",0.842
same,normalized growth,"S. cerevisiae deletion strains, locus YJL128C, strain PBS2, active compounds read low",0.945
same,normalized growth,"S. cerevisiae deletion strains, locus YJL157C, strain FAR1, active compounds read low",0.929
same,normalized growth,"S. cerevisiae deletion strains, locus YJR016C, strain ILV3, active compounds read low",0.929
same,normalized growth,"S. cerevisiae deletion strains, locus YJR066W, strain TOR1 (second series), active compounds read low",0.962
same,normalized growth,"S. cerevisiae deletion strains, locus YJR066W, strain TOR1, active compounds read low",0.93
same,normalized growth,"S. cerevisiae deletion strains, locus YKL048C, strain ELM1, active compounds read low",0.903
same,normalized growth,"S. cerevisiae deletion strains, locus YKL067W, strain YNK1, active compounds read low",0.923
same,normalized growth,"S. cerevisiae deletion strains, locus YKL101W, strain HSL1, active compounds read low",0.911
same,normalized growth,"S. cerevisiae deletion strains, locus YKL193C, strain SDS22, active compounds read low",0.907
same,normalized growth,"S. cerevisiae deletion strains, locus YKL203C, strain TOR2, active compounds read low",0.997
same,normalized growth,"S. cerevisiae deletion strains, locus YLR113W, strain HOG1, active compounds read low",0.785 (active)
same,normalized growth,"S. cerevisiae deletion strains, locus YLR133W, strain CKI1, active compounds read low",0.935
same,normalized growth,"S. cerevisiae deletion strains, locus YLR403W, strain SFP1, active compounds read low",0.847
same,normalized growth,"S. cerevisiae deletion strains, locus YML070W, strain DAK1, active compounds read low",0.909
same,normalized growth,"S. cerevisiae deletion strains, locus YMR001C, strain CDC5, active compounds read low",0.916
same,normalized growth,"S. cerevisiae deletion strains, locus YMR205C, strain PFK2 (second series), active compounds read low",0.886
same,normalized growth,"S. cerevisiae deletion strains, locus YMR277W, strain FCP1, active compounds read low",0.919
same,normalized growth,"S. cerevisiae deletion strains, locus YNL006W, strain LST8, active compounds read low",0.928
same,normalized growth,"S. cerevisiae deletion strains, locus YNL020C, strain ARK1, active compounds read low",0.926
same,normalized growth,"S. cerevisiae deletion strains, locus YNL161W, strain CBK1, active compounds read low",0.916
same,normalized growth,"S. cerevisiae deletion strains, locus YNL183C, strain NPR1, active compounds read low",0.956
same,normalized growth,"S. cerevisiae deletion strains, locus YNL207W, strain RIO2, active compounds read low",0.903
same,normalized growth,"S. cerevisiae deletion strains, locus YNL222W, strain SSU72, active compounds read low",0.933
same,normalized growth,"S. cerevisiae deletion strains, locus YNL307C, strain MCK1 (second series), active compounds read low",0.917
same,normalized growth,"S. cerevisiae deletion strains, locus YOL078W, strain AVO1, active compounds read low",0.915
same,normalized growth,"S. cerevisiae deletion strains, locus YOL136C, strain PFK27, active compounds read low",0.901
same,normalized growth,"S. cerevisiae deletion strains, locus YOR061W, strain CKA2, active compounds read low",0.966
same,normalized growth,"S. cerevisiae deletion strains, locus YOR119C, strain RIO1, active compounds read low",0.983
same,normalized growth,"S. cerevisiae deletion strains, locus YOR231W, strain MKK1, active compounds read low",0.932
same,normalized growth,"S. cerevisiae deletion strains, locus YOR329C, strain SCD5, active compounds read low",0.915
same,normalized growth,"S. cerevisiae deletion strains, locus YPL031C, strain PHO85, active compounds read low",0.902
same,normalized growth,"S. cerevisiae deletion strains, locus YPL153C, strain RAD53, active compounds read low",0.933
same,normalized growth,"S. cerevisiae deletion strains, locus YPL204W, strain HRR25, active compounds read low",0.908
same,normalized growth,"S. cerevisiae deletion strains, locus YPL209C, strain IPL1, active compounds read low",0.919
same,normalized growth,"S. cerevisiae deletion strains, locus YPL256C, strain CLN2, active compounds read low",0.767 (active)
same,normalized growth,"S. cerevisiae deletion strains, locus YPR025C, strain CCL1, active compounds read low",0.926
same,normalized growth,"S. cerevisiae deletion strains, locus YPR106W, strain ISR1, active compounds read low",0.915
same,normalized growth,"S. cerevisiae deletion strains, locus YPR111W, strain DBF20, active compounds read low",0.911
same,normalized growth,"S. cerevisiae deletion strains, strain NNK1, active compounds read low",0.899
same,normalized growth,"S. cerevisiae deletion strains, strain TSCII, active compounds read low",0.91
N=C(N)SCc1c(F)cccc1Cl,normalized growth,"S. cerevisiae deletion strains, locus YAL013W, strain DEP1, active compounds read low",0.996
same,normalized growth,"S. cerevisiae deletion strains, locus YBR229C, strain ROT2, active compounds read low",0.986
same,normalized growth,"S. cerevisiae deletion strains, locus YCL061C, strain MRC1, active compounds read low",1.01
same,normalized growth,[1],0.968
same,normalized growth,"S. cerevisiae deletion strains, locus YDL134C, strain PPH21, active compounds read low",1
same,normalized growth,"S. cerevisiae deletion strains, locus YDR150W, strain NUM1, active compounds read low",0.984
same,normalized growth,"S. cerevisiae deletion strains, locus YEL061C, strain CIN8, active compounds read low",0.98
same,normalized growth,"S. cerevisiae deletion strains, locus YGR078C, strain PAC10, active compounds read low",0.989
same,normalized growth,"S. cerevisiae deletion strains, locus YGR229C, strain SMI1, active compounds read low",0.998
same,normalized growth,[2],0.947
same,normalized growth,"S. cerevisiae deletion strains, locus YHR087W, strain rtc3, active compounds read low",0.978
same,normalized growth,"S. cerevisiae deletion strains, locus YJR043C, strain POL32, active compounds read low",0.99
same,normalized growth,"S. cerevisiae deletion strains, locus YJR075W, strain HOC1, active compounds read low",0.991
same,normalized growth,"S. cerevisiae deletion strains, locus YKL190W, strain CNB1, active compounds read low",0.983
same,normalized growth,"S. cerevisiae deletion strains, locus YLR039C, strain RIC1, active compounds read low",0.978
same,normalized growth,"S. cerevisiae deletion strains, locus YLR058C, strain SHM2 (second series), active compounds read low",0.986
same,normalized growth,"S. cerevisiae deletion strains, locus YLR085C, strain ARP6, active compounds read low",0.993
same,normalized growth,"S. cerevisiae deletion strains, locus YLR262C, strain YPT6, active compounds read low",0.989
same,normalized growth,"S. cerevisiae deletion strains, locus YML094W, strain GIM5, active compounds read low",0.935
same,normalized growth,"S. cerevisiae deletion strains, locus YMR219W, strain ESC1, active compounds read low",1
same,normalized growth,"S. cerevisiae deletion strains, locus YMR263W, strain SAP30, active compounds read low",1.04
same,normalized growth,"S. cerevisiae deletion strains, locus YNL128W, strain TEP1, active compounds read low",0.968
same,normalized growth,"S. cerevisiae deletion strains, locus YNL153C, strain GIM3, active compounds read low",1.01
same,normalized growth,"S. cerevisiae deletion strains, locus YNL298W, strain CLA4 (second series), active compounds read low",0.96
same,normalized growth,"S. cerevisiae deletion strains, locus YNL322C, strain KRE1, active compounds read low",0.982
same,normalized growth,"S. cerevisiae deletion strains, locus YNR030W, strain Alg12, active compounds read low",0.975
same,normalized growth,"S. cerevisiae deletion strains, locus YPL055C, strain LGE1, active compounds read low",0.956
same,normalized growth,"S. cerevisiae deletion strains, locus YPL241C, strain CIN2, active compounds read low",1.12
same,normalized growth,"S. cerevisiae deletion strains, locus YPR135W, strain CTF4, active compounds read low",0.896
same,normalized growth,"S. cerevisiae strains, strain wild type, active compounds read low",0.986

# Source: PubChem BioAssay AID1159580 (chemical genetic matrix, 2015)
